Test results taken from PubChem BioAssay (Tox21).
“And” between values parts separate entries of the source, which are not always exact repeats. Equal entries are not always repeated. Results filed as inconclusive are left out. A call without a number means that no potency is given here. A structure can be active in one record and inactive in another. The source made the active and inactive calls. The call rests on the fitted dose curve; in most records, active means well fitted curve in the direction sought with a large enough effect in the repeat runs; inconclusive means weak or mixed curves; inactive means no such curve, though single readings can be large; an effect the other way counts as inactive or inconclusive.

Columns and labels:
[1] = qHTS RealTime-Glo MT Cell Viability Assay in HepG2 cells - 24 hour (AID 1224867); settings: RealTime-Glo luminescence; series mostly up to 76.8 µM; further: nearly all actives have a fitted effect of over 50% in size
Summary of the method: (§1)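 Cell number in HepG2 cultures estimated from NanoLuc luminescence generated by metabolic reduction of a prosubstrate by living cells. The homogeneous, nonlytic format allowed repeated reads at 0, 8, 16, 24, 32 and 40 h of compound exposure.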

[2] = qHTS RealTime-Glo MT Cell Viability Assay in HEK293 cells - 32 hour (AID 1224868); settings: RealTime-Glo luminescence; series mostly up to 76.8 µM; further: top concentration of the series differs between compounds; nearly all actives have a fitted effect of over 50% in size
Summary of the method: (§2)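 Homogeneous bioluminescent viability format in HEK293 cells (600 cells/well). Following 5 h at 37 C/5% CO2, 23 nL compound was pintooled; the signal was measured repeatedly during 40 h incubation.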

[3] = A CellTox Green Cytotoxicity Assay to monitor cytotoxicity in HEK293 cells - 0 hour (AID 1224869); settings: CellTox Green fluorescence; series mostly up to 76.8 µM; further: nearly all actives have a fitted effect of over 50% in size
Summary of the method: (§3)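 Cytotoxicity was tracked continuously in HEK293 cells by a DNA-binding dye excluded from viable cells. Compounds were transferred in DMSO 5 h after seeding; fluorescence was recorded at intervals up to 40 h.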

[4] = qHTS RealTime-Glo MT Cell Viability Assay in HepG2 cells - 40 hour (AID 1224870); settings: RealTime-Glo luminescence; series mostly up to 76.8 µM; further: nearly all actives have a fitted effect of over 50% in size
Summary of the method: (§4)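 HepG2 cells mixed with RealTime-Glo MT reagents (NanoLuc plus cell-permeant prosubstrate) were seeded at 600 cells/well, incubated 5 h at 37 C/5% CO2, then pinned with compounds in DMSO; nonlytic luminescence tracked viability during 40 h treatment.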

[5] = A CellTox Green Cytotoxicity Assay to monitor cytotoxicity in HEK293 cells - 40 hour (AID 1224871); settings: CellTox Green fluorescence; series mostly up to 76.8 µM; further: nearly all actives have a fitted effect of over 45% in size
Summary of the method: as §3

[6] = qHTS RealTime-Glo MT Cell Viability Assay in HEK293 cells - 16 hour (AID 1224872); settings: RealTime-Glo luminescence; series mostly up to 76.8 µM
Summary of the method: as §2

[7] = qHTS RealTime-Glo MT Cell Viability Assay in HepG2 cells - 8 hour (AID 1224873); settings: RealTime-Glo luminescence; series mostly up to 76.8 µM; further: nearly all actives have a fitted effect of over 55% in size
Summary of the method: as §4

[8] = qHTS RealTime-Glo MT Cell Viability Assay in HEK293 cells - 40 hour (AID 1224874); settings: RealTime-Glo luminescence; max response: stronger effect = lower value; further: nearly all actives have a fitted effect of over 50% in size
Summary of the method: (§5)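 Nonlytic bioluminescent viability monitoring. HEK293 at 600 cells/well with reagent; 5 h settle; compound transfer by pintool; plates held at 37 C and read at set time points.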

[9] = A CellTox Green Cytotoxicity Assay to monitor cytotoxicity in HEK293 cells - 24 hour (AID 1224875); settings: CellTox Green fluorescence; series mostly up to 76.8 µM; further: nearly all actives have a fitted effect of over 45% in size
Summary of the method: as §3

[10] = qHTS RealTime-Glo MT Cell Viability Assay in HepG2 cells - 32 hour (AID 1224877); settings: RealTime-Glo luminescence; series mostly up to 76.8 µM; further: nearly all actives have a fitted effect of over 55% in size
Summary of the method: as §1

[11] = A CellTox Green Cytotoxicity Assay to monitor cytotoxicity in HepG2 cells - 24 hour (AID 1224878); settings: CellTox Green fluorescence; series mostly up to 76.8 µM; further: nearly all actives have a fitted effect of over 45% in size
Summary of the method: (§6)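 Real-time, homogeneous cytotoxicity readout: dead-cell DNA staining by CellTox Green in HepG2 monolayers, fluorescence measured at timed intervals up to 40 h of continuous compound exposure.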

[12] = A CellTox Green Cytotoxicity Assay to monitor cytotoxicity in HepG2 cells - 40 hour (AID 1224879); settings: CellTox Green fluorescence; series mostly up to 76.8 µM; further: nearly all actives have a fitted effect of over 40% in size; further: potency means the concentration at half of the fitted maximal effect
Summary of the method: as §6

[13] = qHTS RealTime-Glo MT Cell Viability Assay in HEK293 cells - 0 hour (AID 1224880); settings: RealTime-Glo luminescence; series mostly up to 76.8 µM; further: top concentration of the series differs between compounds; nearly all actives have a fitted effect of over 45% in size
Summary of the method: as §5

[14] = A CellTox Green Cytotoxicity Assay to monitor cytotoxicity in HEK293 cells - 32 hour (AID 1224881); settings: CellTox Green fluorescence; series mostly up to 76.8 µM; further: nearly all actives have a fitted effect of over 40% in size
Summary of the method: as §3

[15] = A CellTox Green Cytotoxicity Assay to monitor cytotoxicity in HepG2 cells - 0 hour (AID 1224882); settings: CellTox Green fluorescence; series mostly up to 76.8 µM; further: nearly all actives have a fitted effect of over 35% in size
Summary of the method: as §6

[16] = A CellTox Green Cytotoxicity Assay to monitor cytotoxicity in HepG2 cells - 32 hour (AID 1224883); settings: CellTox Green fluorescence; series mostly up to 76.8 µM; further: nearly all actives have a fitted effect of over 50% in size
Summary of the method: as §6

[17] = A CellTox Green Cytotoxicity Assay to monitor cytotoxicity in HEK293 cells - 8 hour (AID 1224884); settings: CellTox Green fluorescence; series mostly up to 76.8 µM; further: nearly all actives have a fitted effect of over 35% in size
Summary of the method: as §3

[18] = A CellTox Green Cytotoxicity Assay to monitor cytotoxicity in HepG2 cells - 16 hour (AID 1224876); settings: CellTox Green fluorescence; series mostly up to 76.8 µM; further: nearly all actives have a fitted effect of over 45% in size
Summary of the method: as §6

| Structure (SMILES) | outcome [1] | Potency [2] | outcome [3] | outcome [4] | Potency [5] | Potency [6] | outcome [7] | max response [8] | Potency [9] | outcome [10] | Potency [11] | Potency [12] | Potency [13] | Potency [14] | outcome [15] | Potency [16] | outcome [17] | Potency [18] |
| --- | --- | --- | --- | --- | --- | --- | --- | --- | --- | --- | --- | --- | --- | --- | --- | --- | --- | --- |
| FC(F)(F)c1ccc(Cl)c(Cl)c1 | inactive | inactive | inactive | inactive | inactive | inactive | inactive | 1.14% (inactive) and 2.54% (inactive) | inactive | inactive | inactive | inactive | inactive | inactive | inactive | inactive | inactive |  |
| C=C(C)C(=O)OCCOCCOCCOC(=O)C(=C)C | inactive | inactive | inactive | inactive | inactive | inactive | inactive | -0.0416% (inactive) and 6.25% (inactive) | inactive | inactive | inactive | inactive | inactive | inactive | inactive | inactive | inactive | inactive |
| CCCCCCCCCCCCS | inactive | inactive | inactive | inactive | inactive | inactive | inactive | 0.961% (inactive) and 6.67% (inactive) | inactive | inactive | inactive | inactive | inactive | inactive | inactive | inactive | inactive |  |
| Cc1cc(C)c(C)cc1C | inactive | inactive | inactive | inactive | inactive | inactive | inactive | 0.583% (inactive) and -29% (inactive) | inactive | inactive | inactive |  | inactive | inactive | inactive | inactive | inactive |  |
| CCc1ccc(CCOc2ccc(CC3SC(=O)NC3=O)cc2)nc1 (centres undefined) | inactive | inactive | inactive | inactive | inactive |  | inactive | -19% (inactive) | inactive | inactive | inactive | inactive | inactive | inactive | inactive | inactive | inactive | inactive |
| O=C(O)c1ccc(C(=O)O)cc1 | inactive |  | inactive | inactive | inactive | inactive | inactive | -0.318% (inactive) and 3.28% (inactive) | inactive | inactive | inactive | inactive and 15.5 µM (active) | inactive |  | inactive | inactive | inactive | inactive |
| O=c1[nH]c(=O)n([C@H]2C[C@H](O)[C@@H](CO)O2)cc1Br | inactive |  | inactive | inactive | inactive | inactive | inactive | 0.308% (inactive) | inactive | inactive | inactive | inactive | inactive | inactive | inactive | inactive | inactive | inactive |
| CCCCCCCC(=O)OC | inactive | inactive | inactive | inactive | inactive | inactive | inactive | -1.2% (inactive) and 5.05% (inactive) | inactive | inactive | inactive |  | inactive | inactive | inactive | inactive | inactive |  |
| Cc1ccc2oc(=O)ccc2c1 | inactive | inactive |  | inactive | inactive | inactive | inactive | -2.42% (inactive) and -2.11% (inactive) | inactive | inactive | inactive | inactive | inactive | inactive | inactive | inactive | inactive | inactive |
| CC(C)c1ccc(S(=O)(=O)O)cc1 | inactive | inactive |  | inactive | inactive | inactive | inactive | -1.12% (inactive) and 9.2% (inactive) |  | inactive | inactive | inactive | inactive |  | inactive | inactive | inactive |  |
| C[Si](O[Si](C)(C)C)O[Si](C)(C)C | inactive |  | inactive | inactive | inactive | inactive | inactive | 1.67% (inactive) and 1.77% (inactive) | inactive | inactive | inactive |  | inactive | inactive | inactive | inactive | inactive | inactive |
| Cc1occc(=O)c1O | inactive | inactive |  | inactive | inactive | inactive | inactive | -7.52% (inactive) and -0.505% (inactive) | inactive | inactive | inactive |  | inactive | inactive | inactive | inactive | inactive |  |
| C=CCNC(N)=S | inactive | inactive | inactive | inactive | inactive | inactive | inactive | -13.5% (inactive) and 2.87% (inactive) | inactive | inactive | inactive | inactive | inactive | inactive | inactive | inactive | inactive |  |
| CCCCCCCCCCCCCCO | inactive |  | inactive | inactive | inactive | inactive | inactive | -1.67% (inactive) and 1.72% (inactive) | inactive | inactive | inactive |  | inactive | inactive | inactive | inactive | inactive | inactive |
